# Where two headings read alike, the source gives them in different places.
# How the values were obtained:
# Design in all cases: species or system human, MV4-11 + K-562 + COLO205 + SK-N-BE2 + OVCAR-8
# [1] = system: AURKB; details: read-out: apparent Kd, n = 1
# [2] = system: EIF2AK1; details: read-out: apparent Kd, compound concentrations: 100 nM and 1000 nM (sheet 'Samples'), n = 1
# [3] = system: STK4; details: read-out: apparent Kd, compound concentrations: 100 nM and 1000 nM (sheet 'Samples'), n = 1
# [4] = system: CDC42BPB; details: read-out: apparent Kd; compound concentrations:100 nM and 1000 nM (sheet 'Samples'); n = 1
# [5] = system: CDC42BPG; details: read-out: apparent Kd; compound concentrations:100 nM and 1000 nM (sheet 'Samples'); n = 1
# [6] = system: PKN1; details: read-out: apparent Kd; compound concentrations:100 nM and 1000 nM (sheet 'Samples'); n = 1
# [7] = system: PRKACA; details: read-out: apparent Kd; compound concentrations:100 nM and 1000 nM (sheet 'Samples'); n = 1
# [8] = system: PRKACB; details: read-out: apparent Kd; compound concentrations:100 nM and 1000 nM (sheet 'Samples'); n = 1
# [9] = system: PRKG1; details: read-out: apparent Kd; compound concentrations:100 nM and 1000 nM (sheet 'Samples'); n = 1
# [10] = system: PRKX; details: read-out: apparent Kd; compound concentrations:100 nM and 1000 nM (sheet 'Samples'); n = 1
# [11] = system: ROCK1; details: read-out: apparent Kd; compound concentrations:100 nM and 1000 nM (sheet 'Samples'); n = 1
# [12] = system: ROCK2; details: read-out: apparent Kd; compound concentrations:100 nM and 1000 nM (sheet 'Samples'); n = 1
# [13] = system: STK26; details: read-out: apparent Kd; compound concentrations:100 nM and 1000 nM (sheet 'Samples'); n = 1
# [14] = system: BCR; details: read-out: apparent Kd; compound concentrations:100 nM and 1000 nM (sheet 'Samples'); n = 1
# [15] = system: GAK; details: read-out: apparent Kd; compound concentrations:100 nM and 1000 nM (sheet 'Samples'); n = 1
# [16] = system: MAPK10; details: read-out: apparent Kd; compound concentrations:100 nM and 1000 nM (sheet 'Samples'); n = 1
# [17] = system: MAPK9; details: read-out: apparent Kd; compound concentrations:100 nM and 1000 nM (sheet 'Samples'); n = 1
# [18] = system: NQO2; details: read-out: apparent Kd; compound concentrations:100 nM and 1000 nM (sheet 'Samples'); n = 1
# [19] = system: PIK3CD; details: read-out: apparent Kd; compound concentrations:100 nM and 1000 nM (sheet 'Samples'); n = 1
# [20] = system: PRKD1; details: read-out: apparent Kd; compound concentrations:100 nM and 1000 nM (sheet 'Samples'); n = 1
# [21] = system: PRKD2; details: read-out: apparent Kd; compound concentrations:100 nM and 1000 nM (sheet 'Samples'); n = 1
# [22] = system: PRKD3; details: read-out: apparent Kd; compound concentrations:100 nM and 1000 nM (sheet 'Samples'); n = 1
# [23] = system: RIPK2; details: read-out: apparent Kd; compound concentrations:100 nM and 1000 nM (sheet 'Samples'); n = 1
# [24] = system: SIK3; details: read-out: apparent Kd; compound concentrations:100 nM and 1000 nM (sheet 'Samples'); n = 1
# [25] = system: STK16; details: read-out: apparent Kd; compound concentrations:100 nM and 1000 nM (sheet 'Samples'); n = 1
# [26] = system: TGFBR1; details: read-out: apparent Kd; compound concentrations:100 nM and 1000 nM (sheet 'Samples'); n = 1
# [27] = system: TGFBR2; details: read-out: apparent Kd; compound concentrations:100 nM and 1000 nM (sheet 'Samples'); n = 1
# [28] = system: TNIK; details: read-out: apparent Kd; compound concentrations:100 nM and 1000 nM (sheet 'Samples'); n = 1
# [29] = system: ZAK; details: read-out: apparent Kd; compound concentrations:100 nM and 1000 nM (sheet 'Samples'); n = 1
# [30] = system: CAMK2B; details: read-out: apparent Kd; compound concentrations: 100 nM and 1000 nM (sheet 'Samples'), CATDS: 1; n = 1
# [31] = system: STK3; details: read-out: apparent Kd; compound concentrations: 100 nM and 1000 nM (sheet 'Samples'), CATDS: 0.22390025297111801; n = 1
smiles,measurement,setting,value
Cn1cc(-c2ccc3c(c2)CCN3C(=O)Cc2cccc(F)c2)c2c(N)ncnc21 [GSK2603358A],potency estimated from few doses,"[1]; compound concentrations: 100 nM and 1000 nM (sheet 'Samples'), CATDS: 0.35952241449560002",1280 nM
same,potency estimated from few doses,[2]; CATDS: 0.39682644993145699,1070 nM
same,potency estimated from few doses,[3]; CATDS: 0.27037703695169801,2430 nM
CC(C)NCC(Cc1ccccc1)NC(=O)c1cc(Br)c(-c2ccnc3[nH]ccc23)s1.CC(C)NCC(Cc1ccccc1)NC(=O)c1cc(Br)c(-c2ccnc3[nH]ccc23)s1.Cl.Cl (centres unmarked) [GSK1383281A],potency estimated from few doses,[1]; compound concentrations:100 nM and 1000 nM (sheet 'Samples'),950 nM
same,potency estimated from few doses,[4],1320 nM
same,potency estimated from few doses,[5],1360 nM
same,potency estimated from few doses,[6],840 nM
same,potency estimated from few doses,[7],70.2 nM
same,potency estimated from few doses,[8],102 nM
same,potency estimated from few doses,[9],13.6 nM
same,potency estimated from few doses,[10],1100 nM
same,potency estimated from few doses,[11],43.1 nM
same,potency estimated from few doses,[12],48 nM
same,potency estimated from few doses,[13],1940 nM
CN(C)CCOc1ccc(-c2cc(-c3c[nH]nc3-c3ccccn3)ccn2)cc1 [GW835314X],potency estimated from few doses,[14],668 nM
same,potency estimated from few doses,[15],151 nM
same,potency estimated from few doses,[16],1410 nM
same,potency estimated from few doses,[17],2050 nM
same,potency estimated from few doses,[18],176 nM
same,potency estimated from few doses,[19],145 nM
same,potency estimated from few doses,[20],161 nM
same,potency estimated from few doses,[21],55.4 nM
same,potency estimated from few doses,[22],52.8 nM
same,potency estimated from few doses,[23],219 nM
same,potency estimated from few doses,[24],1800 nM
same,potency estimated from few doses,[25],1740 nM
same,potency estimated from few doses,[26],1.84 nM
same,potency estimated from few doses,[27],149 nM
same,potency estimated from few doses,[28],679 nM
same,potency estimated from few doses,[29],1820 nM
Cc1ccc2c(-c3ccnc(Nc4ccc5c(c4)OCCO5)n3)c(-c3ccc(C(F)(F)F)cc3)nn2n1 [GW832467X],potency estimated from few doses,[30],475 nM
COc1cccc(CC(=O)N2CCc3cc(-c4cn(C)c5ncnc(N)c45)ccc32)c1 [GSK2608899A],potency estimated from few doses,"[1]; compound concentrations: 100 nM and 1000 nM (sheet 'Samples'), CATDS: 0.23694703885971399",1340 nM
same,potency estimated from few doses,[2]; CATDS: 0.26763431459408499,1050 nM
same,potency estimated from few doses,[31],1510 nM
same,potency estimated from few doses,[3]; CATDS: 0.27956924002989397,966 nM

# — publication PMC11062922 (Nature Chemical Biology, 2023)
